Screens: PubChem, National Center for Advancing Translational Sciences (NCATS)
Rows were chosen to be rich in hits. Some 5.7% of all compounds tested hit in one or more screens of this group.
BAZ2B block: inhibitors of human BAZ2B bromodomain. Q9UIF8. AlphaScreen BAZ2B-H3K14Ac peptide displacement. Potency, µM (top dose mostly 114 µM), usual class: inhibitors. 360,000 tested, 4.4% active. AID 504333; note: nearly all actives have a fitted effect of over 60% in size
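Compounds, titrated to a top concentration of 110 uM, were incubated 30 min at room temperature with preformed BAZ2B/acetyl-K14 H3 peptide complex (50 nM each). Proximity signal was measured by AlphaScreen after 20 min with beads.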
JMJD2A Tudor inh: JMJD2A Tudor domain (human) inhibition; O75164; AlphaScreen JMJD2A-Tudor / H3K4me3 peptide binding; Potency, µM (highest dose often 114 µM), usual class: inhibitors; 390,000 tested, 4.4% active; AID 504339; note: nearly all actives have a fitted effect of over 50% in size
JMJD2E inh: inhibitors of human JMJD2E histone demethylase; JMJD2E catalytic domain, FDH-coupled NADH fluorescence (FDH is formaldehyde dehydrogenase); Potency, µM (series often up to 57.1 µM), usual class: inhibitors; 230,000 tested, 1.6% active; B2RXH2; active = well fitted inhibition curve with a large enough effect, not every such curve was filed as active; inconclusive = small, poorly fitted or top-dose-only effect, or another doubt; inactive = no such curve, though single readings can be large or run the other way; note: nearly all actives have a fitted effect of over 50% in size
Target sequence (B2RXH2 1-337 limits assumed): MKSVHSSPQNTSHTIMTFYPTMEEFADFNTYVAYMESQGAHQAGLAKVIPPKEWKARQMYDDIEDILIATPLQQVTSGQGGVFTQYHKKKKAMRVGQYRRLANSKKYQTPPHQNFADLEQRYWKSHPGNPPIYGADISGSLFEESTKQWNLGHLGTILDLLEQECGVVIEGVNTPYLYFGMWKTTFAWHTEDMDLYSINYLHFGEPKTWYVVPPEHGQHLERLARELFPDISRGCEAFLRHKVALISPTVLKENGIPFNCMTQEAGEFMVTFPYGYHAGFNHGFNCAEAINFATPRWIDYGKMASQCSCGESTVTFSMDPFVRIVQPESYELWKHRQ
HP1b binding inh: HP1-beta chromodomain-methylated histone interaction inhibition. Potency, µM (series often up to 114 µM), actives largely listed as inhibitors. P83916. 390,000 tested, 0.56% active. AlphaScreen HP1-beta / biotin-H3K9me3 peptide binding; note: nearly all actives have a fitted effect of over 70% in size
Target sequence (P83916 whole entry, looked up): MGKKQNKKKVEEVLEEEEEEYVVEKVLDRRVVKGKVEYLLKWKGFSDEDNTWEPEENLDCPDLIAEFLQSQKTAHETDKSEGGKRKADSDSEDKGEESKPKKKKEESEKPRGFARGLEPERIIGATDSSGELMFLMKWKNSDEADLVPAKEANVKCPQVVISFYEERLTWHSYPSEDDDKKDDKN
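AlphaScreen: HP1-beta (50 nM) preformed 30 min with biotin-H3(1-18)K9me3 peptide (50 nM) in PBS pH 7.4, 0.01% Tween-20. Compound added for 30 min at RT, then streptavidin donor/nickel chelate acceptor beads (10 ug/mL) for 30 min.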
L3MBTL1 block: L3MBTL1 (human) inhibition; AlphaScreen L3MBTL1–H3K9me1 peptide binding; AID 485360; Q9Y468; Potency, µM (doses to about 57.1 µM), hits mostly inhibitors; 230,000 tested, 0.66% active; note: nearly all actives have a fitted effect of over 60% in size
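Read-out is AlphaScreen signal from streptavidin donor and nickel chelate acceptor beads (10 ug/mL final each) bridging L3MBTL1 (50 nM) and biotinylated K9-monomethylated H3(1-15) peptide (75 nM), after 30 min compound exposure at room temperature.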
PI5P4Ka inh: inhibitors of human PI5P4K alpha; P48426; PI5P4Kalpha enzyme, ADP-Glo luminescence, 60 min; hits give low values; max response, %; 330,000 tested, 1.2% active; AID 652105; active = max response of -50% or lower; inconclusive = between -30% and -50%; inactive = -30% or higher; note: value at the top dose of about 77 µM
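qHTS, 1536-well: enzyme/substrate mix, compound by pin tool, 5 microM ATP final; RT 60 min; ADP-Glo reagents 1 (45 min) then 2 (30 min); luminescence.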
Large screens that a line does not name were inactive. Unless noted, calls come from the whole dose curve; as a rule, active = well fitted inhibition curve with a large enough effect; inconclusive = small, poorly fitted or top-dose-only effect; inactive = no such curve, though single readings can be large or run the other way.

CCOc1ccc(C2N(c3cc(C)on3)C(=O)C3CCCN32)cc1OC (stereo unspecified)	JMJD2A Tudor inh 35µM, HP1b binding inh inconclusive
Cc1ccc(C2C3=C(CC(C)(C)CC3=O)N=C3c4ccccc4C(=O)C32)cc1 (stereo unspecified)	BAZ2B block 16µM, JMJD2A Tudor inh 45µM, HP1b binding inh inconclusive
COc1ccc(NC2=NCC(=O)N2Cc2cccs2)cc1	none
Cc1c(C(=O)O/N=C(\N)c2ccccn2)cccc1[N+](=O)[O-]	JMJD2A Tudor inh 11µM
COc1ccc(-c2sc3cc(OC)c(OC)cc3c2C#CC(C)(C)O)cc1	BAZ2B block inconclusive (no result: JMJD2E inh)
COc1ccc(N(C(=O)CSCC(=O)Nc2cc(C)on2)C(C(=O)NC2CCCCC2)c2ccc(O)c(O)c2)cc1 (stereo unspecified)	JMJD2E inh 11µM, HP1b binding inh inconclusive
Clc1cccc(CN2CCN(Cc3ccco3)CC2)c1	BAZ2B block 18µM, JMJD2A Tudor inh 1.8µM, HP1b binding inh 20µM (no result: JMJD2E inh, L3MBTL1 block)
c1csc(CN2CCOCC2)c1	BAZ2B block 35µM, JMJD2A Tudor inh 2.8µM, HP1b binding inh inconclusive (no result: L3MBTL1 block, PI5P4Ka inh)
N#CCSc1nc2ccccc2c(=O)n1CCCC(=O)NCc1ccco1	none (no result: L3MBTL1 block)
COc1ccc(CCNC(=O)Cn2nc(C)c3c(C)n(-c4ccc(C)cc4)nc3c2=O)c(OC)c1	BAZ2B block 50µM, JMJD2A Tudor inh inconclusive (no result: JMJD2E inh, PI5P4Ka inh)
C/C(=N\Nc1cc(C)nc(-c2ccccc2O)n1)c1ccccc1	none
CSc1ccc(CN2CCC(Cc3ccccc3)CC2)cc1	BAZ2B block 71µM, JMJD2A Tudor inh 35µM (no result: JMJD2E inh)
C#CCOCCOCCOCCNc1nc(N2CCN(C(=O)[C@H](CCCCN)n3cc([C@@H](N)C(C)CC)nn3)CC2)nc(N2CCN(C(=O)[C@H](Cc3cc4ccccc4[nH]3)n3cc([C@@H](N)CC(C)C)nn3)CC2)n1 (stereo partly specified)	BAZ2B block 31.6µM, JMJD2A Tudor inh 35.5µM, JMJD2E inh inconclusive, PI5P4Ka inh -56.6
COc1ccc(-c2sc3cc(OC)c(OC)cc3c2C#CCO)cc1	JMJD2A Tudor inh 20µM, L3MBTL1 block inconclusive (no result: BAZ2B block, JMJD2E inh)
CC(=O)OCCN(C)c1cc(SC(C)C)c2nonc2c1[N+](=O)[O-]	BAZ2B block inconclusive, JMJD2A Tudor inh inconclusive
Cc1cc(NC(=O)CSCC(=O)N(c2ccc(F)cc2)C(C(=O)NC2CCCCC2)c2ccc(O)c(O)c2)no1 (stereo unspecified)	JMJD2A Tudor inh inconclusive
COc1ccc(-c2nnc(SCc3cc(=O)c4cc(C)cc(C)c4[nH]3)n2C)cc1	none (no result: JMJD2E inh, L3MBTL1 block, PI5P4Ka inh)
CCOC(=O)CSc1nc2c(sc3ccccc32)c(=O)n1CCO	JMJD2A Tudor inh 56µM (no result: JMJD2E inh, L3MBTL1 block, PI5P4Ka inh)
O/N=C/c1ccc2cccc(O)c2n1	JMJD2E inh 32µM (no result: L3MBTL1 block)
O=C1C[C@H](c2ccc(-c3ccccc3)cc2)N1S(=O)(=O)c1ccccc1[N+](=O)[O-]	none (no result: BAZ2B block, JMJD2E inh, L3MBTL1 block, PI5P4Ka inh)
CN1C(=O)C(c2ccccc2[N+](=O)[O-])C(=O)c2ccccc21 (stereo unspecified)	none (no result: JMJD2E inh, L3MBTL1 block)
C/C(=N\N1CCN(Cc2ccccc2)CC1)c1ccco1	none
O=C(NP(=O)(N1CCCC1)N1CCCC1)C1=C(N2CCOCC2)/C(=C/c2cccc([N+](=O)[O-])c2)CC1	BAZ2B block 44.7µM
O/N=C/c1ccc2ccccc2n1	none (no result: L3MBTL1 block)
COC(=O)CN1C(C(=O)c2ccccc2)=C(OC(=O)c2ccccc2)c2ccccc2S1(=O)=O	BAZ2B block inconclusive, JMJD2A Tudor inh inconclusive (no result: JMJD2E inh, L3MBTL1 block, PI5P4Ka inh)
